ALDH1A1 block = ALDH1A1 (human) enzyme inhibition | P00352 | 7.3% of 220,000 active | Potency, µM (series often up to 75.3 µM), for the others: top-dose activity, negative = inhibition, usual class: inhibitors | AID 1030 | Purified ALDH1A1, NADH fluorescence, propionaldehyde substrate;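 further: potency means the concentration at half of the fitted maximal effect; plate controls were no enzyme wells and a reference inhibitor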
KinaseGlo FLuc = Kinase-Glo luciferase inhibition (counter-screen). Q27757. Kinase-Glo luciferase, ATP luminescence, 8 min. Potency, µM (top dose mostly 38.3 µM), for the others: at the top dose activity change, negative = inhibition, most hits filed as inhibitors. 0.28% of 200,000 active. AID 1379; active means well fitted inhibition curve with a large enough effect; inconclusive means small, poorly fitted or top-dose-only effect; further: potency means the concentration at half of the fitted maximal effect; nearly all actives have a fitted effect of over 60% in size
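Recombinant Kinase-Glo luciferase, 10 uM ATP (linear range), luciferin; imidazole pH 7.2 / KCl / MgCl2 / Tween / BSA buffer; 8 min RT; luminescence.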
IMPase inh = IMPase inhibition in cells; CHO-M1 cells, IP1 accumulation, HTRF TR-FRET ratio; inhibition (IP1 accumulation), % at 46.1 µM; 120,000 tested, under 10 active; AID 901; active means well fitted curve in the direction sought with a large enough effect in the signal ratio, not every such curve was filed as active; inconclusive means small, poorly fitted or top-dose-only effect, or a change in a side signal; inactive means no such curve, though single readings can be large or run the other way; the % refers to the signal ratio;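 further: cells stimulated with carbachol in lithium chloride buffer; plate controls were DMSO basal wells for no effect and reference inhibitor wells for full effect; higher means more IMPase inhibition seen as more IP1 and lower FRET ratio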
Target sequence (P97697 whole entry, looked up): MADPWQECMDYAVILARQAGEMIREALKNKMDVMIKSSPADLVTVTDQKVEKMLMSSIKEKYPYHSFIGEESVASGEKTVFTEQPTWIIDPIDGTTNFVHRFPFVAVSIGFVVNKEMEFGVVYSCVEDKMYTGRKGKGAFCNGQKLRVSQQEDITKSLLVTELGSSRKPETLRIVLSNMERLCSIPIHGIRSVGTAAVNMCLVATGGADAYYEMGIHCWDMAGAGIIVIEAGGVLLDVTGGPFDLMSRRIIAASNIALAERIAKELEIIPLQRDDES
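Measured: the HTRF emission ratio (665/620 nm) plus the 620 nm donor channel, each fitted to the Hill equation to give AC50. Cells were CHO-M1 given compounds up to 46 uM and a 30 min carbachol stimulation at 37C.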
Lamin A splicing = LMNA splicing modulation | HeLa LMNA splicing GFP/RFP minigene ratio, 48 h | Potency, µM (highest dose often 46.1 µM), for inactives: top-dose ratio change, negative = inhibition, hits mostly inhibitors | 0.01% of 200,000 active | AID 1487; active means well fitted inhibition curve with a large enough effect in the signal ratio, with a control signal flat, not every such curve was filed as active; inconclusive means small, poorly fitted or top-dose-only effect, or effect the other way, or a change in a side signal; the % refers to the signal ratio; further: potency means the concentration at half of the fitted maximal effect
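Read-out is the ratio of GFP to DsRed2 object intensity, acquired by 488 nm laser-scanning cytometry on HeLa lamin A-EGFP minigene reporter cells. Compound incubation 48 hrs at 37 °C in Opti-MEM with 2% FBS; DMSO 0.5% final.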
HPGD inh = HPGD (human) dehydrogenase inhibition | P15428 | purified HPGD, NADH fluorescence kinetic, PGE2 substrate | Potency, µM, inactives show at the top dose activity change, negative = inhibition, hits mostly inhibitors | 4.3% of 150,000 active | AID 894; further: potency means the concentration at half of the fitted maximal effect
Target sequence (P15428 whole entry, looked up): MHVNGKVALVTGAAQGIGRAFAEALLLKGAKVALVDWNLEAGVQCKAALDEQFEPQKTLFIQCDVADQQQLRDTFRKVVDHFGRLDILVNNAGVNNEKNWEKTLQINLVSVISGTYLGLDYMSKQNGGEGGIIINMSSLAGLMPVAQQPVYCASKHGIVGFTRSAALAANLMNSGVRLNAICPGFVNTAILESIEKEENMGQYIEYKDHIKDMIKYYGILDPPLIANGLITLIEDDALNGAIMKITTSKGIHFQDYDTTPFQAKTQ
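NADH formation kinetics: reaction with 30 uM PGE2 and 1 mM NAD+ (final), 20 nM enzyme, Tris-HCl pH 8 with Tween 20, after 15 min compound preincubation at room temperature. Fluorescence change, last versus first of five reads.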
PNC assembly inh = perinucleolar compartment assembly inhibition | activity change (PNC), negative = inhibition, % at 10 µM | AID 2417 | PC3M PTB-GFP, PNC prevalence imaging, 16 h; active compounds read low | 3.1% of 140,000 active;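 active means readout at or below -70, meaning at least 70% loss of cells showing the perinucleolar compartment, a nuclear body marking cancer cells; inconclusive means readout between -30 and a set limit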;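 further: plate controls were DMSO wells for no effect and camptothecin positive control wells for full effect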
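PC3M cells stably expressing PTB-GFP, 750–1000 cells/well, treated 16 h at 37 °C with compound (23 nl of library stock), in duplicate. After paraformaldehyde fixation and Hoechst stain, imaged at 20x; PNC prevalence scored by image analysis.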
An asterisk follows results filed as active; u = inconclusive; x = no result given; [ ] = remark or other dose. Sampled rows, rich in hits. Any-hit rate of the full collection: about 10%. Unless noted, the call rests on the fitted dose curve; in most records, active means well fitted inhibition curve with a large enough effect (not every such curve was filed as active); inconclusive means small, poorly fitted or top-dose-only effect, or another doubt; inactive means no such curve, though single readings can be large or run the other way. Unless noted, on the % scale 0 is the no-effect control and ±100 the full control effect.

SMILES	ALDH1A1 block	KinaseGlo FLuc	IMPase inh	Lamin A splicing	HPGD inh	PNC assembly inh
COC(=O)c1ccc(Nc2nc(-c3ccccc3Cl)nc3ccccc23)cc1	x	x	-11	x	x	x
COc1ccc(-n2c(C)cc(/C=C3/SC(=S)N(C)C3=O)c2C)cc1	1µM*	-2%	x	-13%	-10%	u
COc1ccc(S(=O)(=O)NCc2csc(C)n2)cc1	7%	4%	2	u	-10%	-26
COc1ccc(CNC(=O)CSc2nc(-c3ccc(OC)c(OC)c3)cc(C(F)(F)F)n2)cc1	x	x	-8	x	x	x
N#CC(C#N)=C1C=CC=CN1/C(=C\c1ccco1)C(=O)c1ccc(-c2ccccc2)cc1	-15%	2%	23	u	-26%	-11
Cc1cccc(C)c1N1CCN(c2nc(N(C)C)oc(=O)c2C#N)CC1	0%	-1%	-9	1%	u	56
Cc1ccc(NC(=O)c2cc(N3C(=O)C=CC3=O)ccc2N2CCOCC2)cc1Cl	0.25µM*	-2%	x	u	1.3µM*	71
Cc1ccc(NC(=O)CN2CCCN(S(=O)(=O)c3ccc(Br)s3)CC2)cc1	20µM*	3%	9	u	-12%	29
S=C(Nc1ccc(Cl)cc1)N1CCN(Cc2ccccc2)CC1	-6%	-1%	x	u	x	x
CCn1c(SCC(=O)N2CCCCC2)nc(O)cc1=O	1%	4%	-1	13%	0.28µM*	35
Cc1nc2ccccn2c(=O)c1CCN1CCC(C(=O)c2ccc(F)cc2)CC1	-12%	0%	12	-6%	u	-7
Cc1cccc(N2CCN(C(=S)c3ccc([N+](=O)[O-])cc3)CC2)c1	2.5µM*	-1%	x	u	7.9µM*	-27
CC(C)NC(=O)c1cnc(N2CCN(c3ccccn3)CC2)c2ccccc12	32µM*	1%	6	u	u	4
COc1ccc(CCNC(=O)COC(=O)c2cnc(C)cn2)cc1OC	13µM*	-2%	5	6%	8%	8
CC1=C(c2ccc(F)cc2)S(=O)(=O)N=C1N1CCC(C(=O)NCCc2ccco2)CC1	x	x	x	0%[46 µM]	x	x
COc1ccc(OC)c(-n2c(=S)[nH]c3cc(C(=O)NCCCN4CCCC4=O)ccc3c2=O)c1	-10%	-1%	14	9%	-1%	-26
COc1ccc(N=C2S/C(=C\c3ccc(OCC(=O)O)cc3)C(=O)N2CCc2c[nH]c3ccccc23)cc1	u	5%	x	x	x	x
COCCn1c(C)cc(C(=O)COC(=O)c2ccc3c(c2)NC(=O)CS3)c1C	-2%	1%	x	-1%	-24%	-16
O=C(CSCc1ccc([N+](=O)[O-])cc1)NC1CC1	6%	1%	x	-1%	0%	2
CC(C)(C)C1CCC(=NNC(=O)c2cc3c(s2)CCCC3)CC1 (stereo not given)	4µM*	0%	-6	-17%	-16%	28
CCN(CC)C(=O)c1sc2nc(-c3ccc(OC)cc3)cn2c1C	-14%	-4%	1	2%	14µM*	15
C[C@H]1COC(=O)[C@H](Cc2ccccc2)NC(=O)[C@@H](C)COC(=O)[C@H](Cc2ccccc2)NC1=O	4%[13.5 µM]	x	x	x	x	x
CN1CCN(c2ncc3nc(-c4ccccc4)c(=O)n(CCC#N)c3n2)CC1	u	-4%	x	x	u	x
CCc1ccc(NC2CC(=O)N(CCc3ccc(OC)c(OC)c3)C2=O)cc1 (stereo not given)	3.2µM*	-1%	x	u	x	x
O=C(Nc1cccc(S(=O)(=O)N2CCCCC2)c1)c1ccc2c(=O)n3c(nc2c1)CCCCC3	2.5µM*	x	16	u	x	52
NCCC[C@@H](N)C(=O)O	-2%[13.5 µM]	-1%[7.66 µM]	x	x	-8%	x
CN(CCO)CCOCCOc1cccc2ccccc12	14µM*	3%	x	7%[46 µM]	x	x
Cc1cc(C)c2cc(CN(CCO)C(c3nnnn3Cc3ccc(F)cc3)C(C)C)c(=O)[nH]c2c1 (stereo not given)	13µM*	4%	11	u	1%	-30
Cc1cc(C(=O)COc2cc(F)ccc2[N+](=O)[O-])c(C)n1C1CC1	-15%	-1%	x	u	x	x
O=C(Nc1ccccc1)c1cc2ccccc2o1	9%	13µM*	-6	-4%	-16%	-100*
